From PubChem BioAssay AID1347430 (National Center for Advancing Translational Sciences (NCATS), 2020)
Screen size: about 91,000 compounds; about 130 (0.14%) were called active. Not shown: some 3% with an inconclusive outcome. This is one part of a sample in which actives are shown more often than they occur. Calls come from the whole dose curve; as a rule, active = well fitted inhibition curve with a large enough effect; inconclusive = small, poorly fitted or top-dose-only effect; inactive = flat fitted curve, though single readings scatter.

These compounds were tested on Uracil-DNA glycosylase (assay: Primary qHTS assay for inhibitors of Activation Induced Cytidine Deaminase (AID): UDG Counterscreen signal). Details: FRET deamination/UDG coupled assay, UDG read, 4 h; series mostly up to 115 µM; activity change, negative = inhibition: at the top concentration.
From the text: Assay Provider (PI) Patricia Gearhart Ph.D.
National Institute on Aging
National Institute of Health (NIH), Bethesda, MD
Assay Provider (PI) Rahul Kohli Ph.D.
Perelman School of Medicine
University of Pennsylvania, Philadelphia, PA
Activation-Induced Deaminase (AID) is a cytosine deaminase which converts cytosine into uracil within stretches of ssDNA. The presence of uracil in DNA initiates a cascade of mutagenic DNA repair to introduce point mutations and DNA double strand breaks. Specific targeting of AID to the immunoglobulin heavy chain loci (Igh) promotes mutagenesis in the antibody variable region for somatic hypermutation (SHM) or switch regions leading to class switch recombination (CSR). However, AID also plays a role in accumulating unnecessary mutations across the genome. Mis-targeting of AID results in the initiation of tumor development and leads to greater drug resistance among cancer cells when continually expressed. To identify an AID inhibitor, a small molecule library will be screened in collaboration with NCATS core facility at NIH. To confirm biological function, inhibitors will be examined in an in vitro murine B-cell activation assay and subsequent secondary validation screens. Top molecules will be further screened to identify inhibitory efficacy against a wild type primary splenocytes assay. Using these approaches, we hope to identify a small molecule with great efficacy and low toxicity for use as a molecular probe to further characterize AID's intricacies, or even as a therapeutic.
A FRET based analysis of cytosine deamination, was developed to identify potential inhibitors of AID catalytic activity. This screen has two signal output, Read 1 evaluates the AID inhibition response. The second readout (Read 2) evaluates UDG response and is uses as a counterscreen to exclude false positive inhibitors. Inhibition in AID and inactivity in the UDG signal is the desired outcome for this assay.
SEQUENCE No. (e.g., 1, 2, 3, etc.); […] (e.g., Cells, Incubation, Reagent, etc.); VALUE; DESCRIPTION
1a; Reagent; 3 uL; [4/3x] 1 uM AID/2.67 U/mL UDG
1b; Reagent; 3 uL; 2 U/mL UDG
1c; Reagent; 3 uL; 1 uM AID
2a; Compound; 46 nL; Follow-up plates (0.64 uM - 10 mM)
2b; Control; 46 nL; ATA ([…] - 10 mM)
3; Time; 10 min; incubation at room temperature
5; Time; 4 hr; incubation at room temperature
6; Reagent; 4 uL; [2x] 250 mM NaOH
7; Time; 15 sec; centrifuge at 1000 rpm
8; Time; 30 min; incubation at room temperature
9a; Detection; fluorescence (Read 1: AID); EnVision (PerkinElmer) plate reader, 540 excitation and 590 emission filters
9b; Detection; fluorescence (Read 2: UDG); EnVision (PerkinElmer) plate reader, 560 excitation and 665 emission filters
NOTES (numbers refer to sequence above)
1a; Reagents were dispensed in a medium-binding black solid-bottom Greiner plates (789176F) using a BioRptr liquid dispenser. Dispense 3 uL of [4/3x] 1 uM AID (provided by Kohli lab) and [4/3x] 2 U/mL UDG (NEB M0280L) into columns 1, 2, 5 to 48.
1b; Dispense 3 uL of [4/3x] 2 U/mL UDG into column 3.
1c; Dispense 3 uL of [4/3x] 1 uM AID into column 4.
2a; Compound (7-points [uM] (0.64; 3.2; 16; 80; 400; 2,000; 10,000; 20,000) double pin-transferred (Dip Factor = 2) using the Kalypsys (Wako USA) pintool equipped with a 1536 pinhead for a final concentration range of 7.32 nM - 114 uM.
2b; 10 mM Aurintricarboxylic Acid (Sigma A1895) (ATA, 8-point, n = 2, 1:2.5 dilution in column 2) double pin-transferred (Dip Factor = 2) using the Kalypsys (Wako USA) pintool equipped with a 1536 pinhead for a [final] range of 186 nM - 114 uM.
3; Room temperature incubation.
4; Dispense 1 uL of substrate mixture from the Kohli lab [4x] […] DJC20 and [4x] 250 nM DJC23 into columns 1 to 48 .
5; Room temperature incubation.
6; Dispense 4 uL of substrate mixture [2x] 250 mM NaOH into columns 1 to 48.
7; Centrifugation step to remove bubbles.
8; Room temperature incubation
9a; Fluorescence signal (column label AID) was read using the EnVision plate reader. […]
% is set by controls: 0 for no effect and ±100 for the full control effect.
Note: nearly all actives have a fitted effect of over 65% in size.

| Structure (SMILES) | activity change, negative = inhibition |
| --- | --- |
| CCCCNc1nc2c(c(=O)[nH]c(=O)n2C)n1CC(O)COC(C)C (configuration not stated) | -7.26% (inactive) |
| CCCCc1cnc2c(c1SCC(=O)NCC1CCCO1)c(=O)n(C)c(=O)n2C (configuration not stated) | -5.8% (inactive) |
| CCN(C(=O)COc1ncnc2c(Cl)cc(Cl)cc12)c1ccccc1 | -0.784% (inactive) |
| COc1ccc(C(=O)Oc2ccc(Cl)cc2C)c(OC)c1 | 0.0357% (inactive) |
| CCCCCCCCOC(=O)/C(C#N)=C/c1ccc(-c2cccc(C(F)(F)F)c2)o1 | -7.64% (inactive) |
| CC(C)(C)C(=O)Nc1ccc(-c2csc(N)n2)cc1 | -10.9% (inactive) |
| CN(Cc1ccccc1)c1ncnc2onc(-c3ccc(F)cc3)c12 | -13.7% (inactive) |
| CCCCc1c/c(=N\O)oc2cc3occ(C)c3cc12 | -7.72% (inactive) |
| COCC(C)n1c(COc2ccccc2F)nnc1SCC(C)C (configuration not stated) | 1.84% (inactive) |
| CC(=O)NCc1ccc(C(=O)COc2ccc(C(C)=O)cc2)cc1 | -5.52% (inactive) |
| CCc1ccccc1N(C)C(=O)C1CCCN(c2ncnc3onc(-c4ccc(F)cc4)c23)C1 (configuration not stated) | -1.14% (inactive) |
| Cc1ccc(-n2ncc3c(NCCCn4ccnc4)ncnc32)cc1Cl | -13.3% (inactive) |
| COc1ccccc1NC(=O)CSc1nc2c(=O)[nH]cnc2n1-c1ccccc1 | -13.3% (inactive) |
| CN(Cc1ccsc1)C(=O)CCc1cccs1 | 10.7% (inactive) |
| CC(=O)c1ccc2[nH]c(C(=O)O)cc2c1 | -0.705% (inactive) |
| N#Cc1ccccc1-n1ccnc1 | 3.71% (inactive) |
| CCCC/C=N/NC(=O)CCCCCCCCCCC | -3.8% (inactive) |
| Fc1cccc(CSc2nnc(-c3ccccc3F)n2C2CC2)c1 | 0.268% (inactive) |
| O=C(CCc1cccs1)NCC1CC1 | -9.5% (inactive) |

| Structure (SMILES) | activity change, negative = inhibition |
| --- | --- |
| CSc1ccc(Cl)c(C(=O)Nc2ccc(F)c(F)c2)c1 | 1.41% (inactive) |
| CCC(CC)C(=O)Nc1cccc(F)c1 | -3.56% (inactive) |
| Fc1ccc(/C=N/N=C/c2ccc(F)cc2F)c(F)c1 | 0.601% (inactive) |
| COCCn1c(C)cc(C(=O)C(=O)Nc2nnc(COc3cc(C)ccc3C)s2)c1C | -9% (inactive) |
| NCc1ccc(CN2CCCCCCC2)cc1 | 2.92% (inactive) |
| CCCNc1c(NC(=O)C(C)C)c(=O)oc2ccccc12 | -1.43% (inactive) |
| N#Cc1cccc(C(=O)OCc2cccnc2)c1 | 4.57% (inactive) |
| CC(c1nc(C(C)(C)C)no1)N(C)Cc1ccc2c(c1)OCO2 (configuration not stated) | 4.82% (inactive) |
| COc1ccc(C(=O)/C(C#N)=C\c2ccccc2OC(F)F)cc1 | -11.4% (inactive) |
| N#Cc1ccc(CCC(=O)NCc2ccc(F)cc2)cc1 | -6.18% (inactive) |
| CS(=O)(=O)Cc1cccc(C(=O)NCc2ccccc2F)c1 | -6.76% (inactive) |
| O=C(Nc1cc(C(F)(F)F)ccc1Cl)c1c(F)cccc1F | -10.2% (inactive) |
| Cc1ccc2cccc(NC(=O)c3ccccc3C)c2n1 | -2.94% (inactive) |
| O=C(CCC1CCCC1)NCCc1cccnc1 | -8.17% (inactive) |
| CC1(C)Cc2c(sc(NC(=O)C(N)=O)c2C#N)CO1 | 5.12% (inactive) |
| O=C(O)c1cccnc1SC(F)(F)F | 5.69% (inactive) |
| CN(/C=C/C(=O)C(F)(F)F)C1(c2ccccc2Cl)CCCCC1=O (configuration not stated) | -0.265% (inactive) |
| Cc1ccc(C(CNC(=O)c2cc(-c3ccccc3)on2)N2CCC(C)CC2)o1 (configuration not stated) | -1.82% (inactive) |
